Assay outcomes (PubChem)
EBV LMP1 NFkB: EBV LMP1-driven NF-kappaB luciferase reporter inhibitors, primary screen, cell-based, luminescence, single point; LMP1-induced NF-kappaB luciferase reporter cells; inhibition, % at 12.5 µM; actives 0.69% (n = 350,000); AID 504558, 2011; in the data active = inhibition above about 41%; inconclusive = no clear call, values can overlap the other calls;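 note: 0% = neutral control wells and 100% = reference inhibitor control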
esBAF inh: Bmi1 luciferase reporter increase in mESCs, primary screen, esBAF inhibitor project, mouse ES cells, Bmi1 luciferase knock-in, single point; 24 h; 100% = twice the neutral-well signal; reporter increase, % at 12.5 µM; actives 2% (n = 350,000); AID 602393, 2012; in the data active = activation above about 40%; inconclusive = no clear call, values can overlap the other calls;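 note: 0% = median of the plate's neutral control wells and 100% = double that signal; a rise in the Bmi1 reporter signal indicates esBAF inhibition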
Statin myotox sup: suppressors of statin myotoxicity in C2C12 myotubes, primary screen, cell-based, single point, plate reader | rescue of ATP level, % at 7.49 µM | actives 0.78% (n = 330,000) | C2C12 myotubes + simvastatin, ATP luminescence, 48 h; scaled: DMSO 0, geranylgeraniol control 100;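 active = mean ATP rescue above about 67%, or every replicate alone reaching that limit, limit read from the data, passing the limit was not always enough; inconclusive = no clear call, values can overlap the other calls; inactive = mean under the limit and some replicate under it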;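 note: myotubes were challenged with 10 µM simvastatin during compound exposure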
MITF TRPM1 inh: inhibitors of MITF-dependent TRPM1 promoter reporter, primary screen, cell-based, SK-MEL-5, single point, luciferase; SK-MEL-5 TRPM1 promoter luciferase, 24 h; inhibition, % at 12.5 µM; actives 0.83% (n = 330,000); AID 488899, 2010;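 active = mean inhibition across replicates of 60% or more, whatever share of single replicates reaches that level; inconclusive = some that reach 60%, reason not given; inactive = mean inhibition across replicates below 60%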
Wnt bcat act: Wnt/beta-catenin pathway activators, primary screen, cell-based, plate reader, single point | activation, % at 9.35 µM | actives 1.2% (n = 300,000) | Wnt/beta-catenin reporter cell assay, activator; in the data active = activation above about 30%, passing the limit was not always enough; inconclusive = no clear call, values can overlap the other calls;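 note: 0% = neutral control wells and 100% = positive control wells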
MITF TRPM1 HTS: activators of MITF-driven TRPM1 promoter reporter, primary screen, cell-based, SK-MEL-5, luciferase, single point; SK-MEL-5 TRPM1-promoter luciferase, 24 h; % of positive control, neutral wells = 0; activation, % at 12.5 µM; actives 0.75% (n = 300,000);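 active = mean activation of at least 80% with every replicate also reaching 80%; inconclusive = mean reaches 80% but some replicate falls short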;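 note: 0% = neutral control wells and 100% = parthenolide positive control wells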
Numbers without * were called inactive; ? = inconclusive; . = no result shown. This is a sample that favours compounds with a hit; in the whole collection about 4% have one here.

SMILES	EBV LMP1 NFkB	esBAF inh	Statin myotox sup	MITF TRPM1 inh	Wnt bcat act	MITF TRPM1 HTS
O=C(Nc1ccccc1)N1CC=C(c2ccc(F)cc2)CC1	-10	61*	15	-99	.	103*
CCOC(=O)c1cnc(-n2nc(C)cc2C)nc1N(C)C	0	44*	0	-45	29	45
N/C(=N\OC(=O)c1ccc(Cl)cc1Cl)c1cccnc1	4	5	4	-24	32*	24
CCN(CC)C(=O)C1CCN(Cc2cn(C)nc2-c2ccc(Oc3ccccc3)cc2)CC1	8	.	.	13	54*	-11
O=C1C[C@@H]2CCN3C(=O)CCC[C@@H]([C@H]23)[C@H]1Cc1ccccc1	-3	0	-10	4	-1	-8
O=C(Nc1nncs1)C1COc2ccccc2O1 (stereo not drawn)	-11	.	.	-1	.	2
COc1ccc(C(=O)COC(=O)c2cc(=O)[nH]c3ccccc23)c(OC)c1	-25	.	.	-95	26	100*
CO[C@H]1CN(C)C(=O)c2cc(NC(=O)c3ccccc3F)ccc2OC[C@H](C)N(C(=O)c2ccccc2F)C[C@@H]1C	.	-3	-3	.	.	.
CC(=O)Nc1nc2n(n1)C(c1ccccc1)C=C(c1ccccc1)N2 (stereo not drawn)	20	-2	-4	-11	.	16
O=C(NCCc1cccs1)c1ccc(Cl)c(Cl)c1	-28	.	.	-95	37*	94*
c1ccc2c3c([nH]c2c1)C(C1CCCCC1)N(Cc1ncc[nH]1)CC3 (stereo not drawn)	73*	2	-5	6	3	-4
COc1ccc(NC(=O)c2ccc(-c3ccccc3Cl)o2)cc1	-31	30	5	-114	24	116*
CCCn1nnc(NC(=O)c2cc3ccccc3o2)n1	-11	50*	-6	-67	12	71
Cc1cccc(C(=O)Nc2cccc(C(=O)N/N=C/c3ccc4c(c3)OCO4)c2)c1	-23	60*	-4	-50	15	55
O=C(Nc1nc2c(s1)CN(Cc1ccccc1)CC2)C1CCC1	-31	20	-8	-95	7	100*
COCCN1Cc2cc3cc(C)ccc3nc2SC1=Nc1ccc(OC)cc1	-8	.	.	-18	0	17
O=C(Nc1cccc(F)c1)c1ccc2ncsc2c1	-5	16	-13	-6	.	-4
C(=N\N=C\c1ccccn1)/c1ccccn1	-6	8	-5	2	0	-1
COc1cc(C#Cc2ccc3cc(CCO)oc(=O)c3c2)cc(OC)c1	-21	58*	-15	-136	38*	144*
COCCn1nnnc1C(c1ccc(C)cc1)N1CCN(Cc2ccc3c(c2)OCO3)CC1 (stereo not drawn)	-1	-7	93*	-4	-2	5
CSc1ccccc1NC(=O)c1cc(C)on1	1	4	-8	5	.	-9
CN(C)c1ccc(C2C=C(c3ccc(Cl)cc3OC(F)F)Nc3ncnn32)cc1 (stereo not drawn)	4	-9	-117	25	.	-26
O=C(Nc1ccc(CN2CCCCC2)cc1)c1cccc(F)c1	-12	2	4	-27	1	23
CC1Cc2nc(SCC(=O)N3CCCC3)n(C)c(=O)c2S1 (stereo not drawn)	-8	-4	6	.	-6	.
COc1cc(-c2noc(C)c2C(=O)NCc2ccc3c(c2)OCO3)cc(OC)c1OC	0	4	-3	-6	1	8
O=C(O)c1cc(N/N=C/c2c[nH]c3ccccc23)ccc1Cl	-22	?	32	-5	15	7
CC(C(=O)N1CCCCC1)n1sc2ccccc2c1=O (stereo not drawn)	-31	50*	1	-52	.	53
CCCCN(CCCC)Cc1ccc(C(=O)NN)o1	11	-5	-5	5	55*	2
CC(C)NC(=O)NC(=O)CSc1nnc(C(F)(F)F)n1C	2	.	.	-4	-2	5
Cc1cccc(C=CC(=O)c2ccccc2)c1	-13	71*	9	-45	7	49
